Data reported in PubChem BioAssay AID623994 (NMMLSC, 2012).
Potency and affinity values are given separately. Calls of active or inactive are those of the source.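 The calls were made as follows: active = compounds whose fitted concentration for half the maximal dye retention is below 100 µM; inactive = the rest.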

Target: Multidrug resistance protein CDR2 (Candida albicans (strain SC5314 / ATCC MYA-2876)) (UniProt P78595)
Assay: blockers of Nile Red efflux by Candida CDR2 – S. cerevisiae AD1-8u, singleplex, Cherry Pick2 set, dose response (AID 623994)
Conditions: S. cerevisiae AD1-8u expressing CaCDR2, Nile Red efflux; series mostly up to 100 µM

Sequence of Multidrug resistance protein CDR2 (Candida albicans (strain SC5314 / ATCC MYA-2876)) (P78595 whole entry, looked up): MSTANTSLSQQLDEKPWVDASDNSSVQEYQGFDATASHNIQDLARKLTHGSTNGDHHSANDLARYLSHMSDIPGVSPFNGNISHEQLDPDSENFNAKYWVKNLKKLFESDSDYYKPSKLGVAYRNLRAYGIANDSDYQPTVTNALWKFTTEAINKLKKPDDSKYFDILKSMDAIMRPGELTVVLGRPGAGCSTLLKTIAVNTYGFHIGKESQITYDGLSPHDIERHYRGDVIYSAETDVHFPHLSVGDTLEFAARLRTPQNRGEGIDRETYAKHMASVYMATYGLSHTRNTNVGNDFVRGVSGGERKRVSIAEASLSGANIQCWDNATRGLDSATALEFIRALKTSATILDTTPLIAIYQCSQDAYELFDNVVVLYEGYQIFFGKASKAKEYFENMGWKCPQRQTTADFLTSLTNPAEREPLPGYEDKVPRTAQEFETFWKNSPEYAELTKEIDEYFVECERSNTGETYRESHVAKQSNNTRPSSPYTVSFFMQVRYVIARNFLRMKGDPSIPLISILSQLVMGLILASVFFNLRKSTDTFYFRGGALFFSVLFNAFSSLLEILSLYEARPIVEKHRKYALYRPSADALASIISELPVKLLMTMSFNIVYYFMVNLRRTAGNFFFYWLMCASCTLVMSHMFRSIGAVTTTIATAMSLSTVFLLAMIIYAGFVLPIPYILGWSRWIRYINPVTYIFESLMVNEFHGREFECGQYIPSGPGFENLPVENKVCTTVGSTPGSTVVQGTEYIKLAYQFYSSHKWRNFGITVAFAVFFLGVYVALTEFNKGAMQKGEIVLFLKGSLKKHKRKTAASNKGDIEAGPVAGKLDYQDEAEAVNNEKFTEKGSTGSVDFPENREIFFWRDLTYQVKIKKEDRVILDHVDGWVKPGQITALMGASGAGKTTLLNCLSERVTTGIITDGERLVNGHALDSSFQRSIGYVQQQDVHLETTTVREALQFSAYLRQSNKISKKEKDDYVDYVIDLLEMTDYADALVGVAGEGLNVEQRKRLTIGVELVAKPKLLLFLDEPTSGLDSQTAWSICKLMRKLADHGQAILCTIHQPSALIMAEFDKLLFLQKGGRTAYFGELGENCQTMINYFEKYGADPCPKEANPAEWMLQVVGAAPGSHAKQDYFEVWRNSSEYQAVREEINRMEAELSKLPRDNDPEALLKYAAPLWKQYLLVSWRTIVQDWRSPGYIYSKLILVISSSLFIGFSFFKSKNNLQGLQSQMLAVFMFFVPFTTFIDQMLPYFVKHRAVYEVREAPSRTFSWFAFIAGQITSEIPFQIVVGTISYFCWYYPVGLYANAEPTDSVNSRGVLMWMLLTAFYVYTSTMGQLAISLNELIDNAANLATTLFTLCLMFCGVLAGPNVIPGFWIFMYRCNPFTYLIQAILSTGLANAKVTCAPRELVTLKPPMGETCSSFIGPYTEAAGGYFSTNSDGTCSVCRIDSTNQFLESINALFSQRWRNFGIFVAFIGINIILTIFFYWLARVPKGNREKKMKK

outcome, inactive:
CCOc1cccc2sc(NC(=O)c3ccc(Br)s3)nc12
COc1cc(OC)c2ccc(=O)oc2c1C(CCN1CCCC(C)C1)c1ccc(N(C)C)cc1 (stereo unspecified)
O=C(NC1CCCc2c1cnn2-c1ccccc1F)c1ccccn1 (stereo unspecified)
O=C(C[n+]1cc(-c2ccc(F)cc2)n2c1CCC2)N1c2ccccc2Sc2ccccc21
Cc1ccc(-c2c[n+](CC(=O)N3c4ccccc4Sc4ccccc43)c3n2CCC3)cc1
CCCCN1Cc2cc(C(=O)c3cc(OC)ccc3O)cnc2NC1=O
COc1ccc([C@H]2CC(=O)C=C(c3ccnc4ccc(Cl)cc34)C2)cc1
C[C@@]12C(=O)Nc3ccc(Cl)cc3C(=O)N1[C@H]1c3cc(Cl)ccc3OC[C@@H]1[C@@H]2c1ccccc1
N#CC(C(=O)NCc1ccccc1)c1nc2ccccc2nc1N1CCCC1 (stereo unspecified)
CN1Cc2cc(C(=O)c3ccccc3O)cnc2NC1=O
O=C(C1CCCN(c2ncnc3c2nc2n3CCCCC2)C1)N1CCN(c2cccc(Cl)c2)CC1 (stereo unspecified)
Cc1ccc(O)c(C(=O)c2cnc3c(c2)CN(CCC(C)C)C(=O)N3)c1
Cc1ccc(N2CCN(C(=O)C3CCCN(c4ncnc5c4nc4n5CCCCC4)C3)CC2)c(C)c1 (stereo unspecified)
COc1ccc(C2CC(c3ccccc3)=NN2c2ccc(S(N)(=O)=O)cc2)cc1 (stereo unspecified)
CCC(=O)N1CCN(c2ccc(Cl)cc2NC(=O)c2ccc3c(c2)OCCO3)CC1
CCCCN1Cc2cc(C(=O)c3cc(F)ccc3O)cnc2NC1=O
